About 83,000 compounds went through this panel and 20% of them were active in at least one assay; those are over-represented in the sample as a whole.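 48-hour exposure, single concentration, 96-well plates; percent growth endpoint where 0 means no net growth. Active: below 10.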 A number with no mark means an inactive call. Activity calls are given as the source filed them.

For this test, the system named is SK-MEL-2 melanoma. As to the kind of experiment: NCI-60 one-dose screen, 48 h (100 = growth as untreated, 0 = no growth, -100 = all killed). As to conditions: 10 µM unless noted.
Regarding `COc1cccc(-c2[nH]c(=S)ncc2C(=O)c2ccccc2)c1`, the growth was 99.9%.

For `O=C(N=c1n(-c2ccccc2)nc2n1CCN2C1=NCCN1C(=O)c1ccc(Cl)cc1)c1ccc(Cl)cc1`, the growth was 83.3%.

For the compound `COc1cc2c(=O)[nH]c3cc([N+](=O)[O-])ccc3c2cc1[N+](=O)[O-]`, the growth is 86.1%.

For the compound `NC(=O)CC1C=CCC1` (stereo not given), the growth is 105%.

Regarding `O=C(Nc1cccc2ccccc12)c1cc2ccccc2cc1O`, the growth is 20.9%.

Turning to `Cc1ccc(N)c(O)c1`, the growth was 100%.

Regarding `CCOC(=O)CCC[P+](c1ccccc1)(c1ccccc1)c1ccccc1`, the growth was 85.4%.

For the compound `CCN(CC)c1cc(N)c(Cc2c(N)cc(N(CC)CC)cc2Cl)c(Cl)c1`, the growth is 41.6%.

As for `CSc1nc(N)c(N=Nc2ccc(S(=O)(=O)Nc3nnc(C)s3)cc2)c(=O)[nH]1`, the growth is 113%.

Regarding `CC1(C)C(=O)/C(=C\c2cccnc2)C[C@]2(C)[C@H]3CC[C@@H]4[C@H]5[C@H](C(=O)/C=C/c6cccnc6)CC[C@]5(C(=O)O)CC[C@@]4(C)[C@]3(C)CC[C@@H]12`, the growth is -55.1% [100 µM] (active).

Take `N#CCCc1c[nH]c2ccccc12`: the growth was 88.4%.

Consider `C[C@@H]1C[C@H]2C(=O)O[C@@H](C)[C@H](NC(=O)[C@H](Cc3cc(F)cc(F)c3)NC(=O)Nc3ccc(C4CC4)cc3F)C(=O)N3CCC[C@H]3C(=O)N3CCCC[C@H]3C(=O)N[C@@H](C)C(=O)N2C1`, for which the growth was 16.7%.

With `CCN(CC)CCCC(C)Nc1c2ccc(C)cc2nc2ccc(OC)cc12` (stereo not given), the growth is 39.2%.

As for `C#CCNC(=O)CC[C@]1(C)[C@H]2CC[C@@H]3[C@@H]([C@@](C)(O)CCC=C(C)C)CC[C@@]3(C)[C@]2(C)CC[C@H]1C(=C)C`, the growth was 49.1% [100 µM].

Consider `CC1(C)CC[C@]2(C(=O)O)CC[C@]3(C)C(=CC[C@@H]4[C@@]5(C)C/C(=C/c6ccco6)C(=O)C(C)(C)[C@@H]5CC[C@]43C)[C@@H]2C1`, for which the growth was -69.3% [100 µM] (active).

For `C=C(C)[C@@H]1CC[C@]2(C(=O)O)CC[C@]3(C)[C@H](CC[C@@H]4[C@@]5(C)C/C(=C/c6ccco6)C(=O)C(C)(C)[C@@H]5CC[C@]43C)[C@@H]12`, the growth was -76% [100 µM] (active).

In the case of `C[n+]1cccc(NC(=O)c2ccc3ccc4ccc(C(=O)Nc5ccc[n+](C)c5)nc4c3n2)c1`, the growth was 56.9%.

Turning to `Cc1ccc(S(=O)(=O)N/N=C2\CC3CCC2(C)C3(C)C)cc1` (stereo not given), the growth was 76.8%.

As for `CCOC(=O)c1nn(C2CCCCO2)c2ccc(NC(=O)Cn3nnc4ccccc43)cc12` (stereo not given), the growth was 113%.

`Cn1cc(-c2nnc(-c3cn(C)c4ncc(Br)cc34)o2)c2ccccc21`: the growth is 99.1%.

As for `O=C(Nc1ccc(Oc2ccc(F)cc2)c(Cl)c1)c1cccnn1`, the growth was 77.7%.

For `Cc1ccc2c(n1)C(=O)C(Cl)=C(Nc1ccc(N3CCN(C)CC3)cc1)C2=O`, the growth was 68.4%.

As to `c1cc2ccc1CNCCN1CCNCc3ccc(cc3)Oc3ccc(cc3)CNCCN(CCNCc3ccc(cc3)O2)CCNCc2ccc(cc2)Oc2ccc(cc2)CNCC1`, the growth was -94.5% (active).

For `Cc1ccc(-c2cn(C/C=C3\C=CN(S(=O)(=O)c4ccccc4)CC3)nn2)cc1`, the growth is 101%.

With `CCCCCCCCN(CCCCCCCC)CC(O)c1ccc(Cl)c(C)c1Cl` (stereo not given), the growth is 123%.

These data come from PubChem BioAssay (NCI).
